# Laboratory results from the supplement of paper PMC11732987, “Enantioselective OTUD7B fragment discovery through chemoproteomics screening and high-throughput optimisation” (Communications Chemistry, 2025).
# A number with no mark means an inactive call.
# Legend:
# Experiment in all cases: log2 ratio of Biotin-Ahx-Ub-VS probe labelling (fragment/DMSO); higher = less target engagement (more negative = stronger competition), active = hit call of the paper (q ≤ 0.05, log2 ratio ≤ -1)
# Conditions in all cases: compound concentration: 200 uM; treatment time: 3 h
# USP42 = molecular target: T1, USP42 (UniProt Q9H9J4)
# T1 sequence (whole entry): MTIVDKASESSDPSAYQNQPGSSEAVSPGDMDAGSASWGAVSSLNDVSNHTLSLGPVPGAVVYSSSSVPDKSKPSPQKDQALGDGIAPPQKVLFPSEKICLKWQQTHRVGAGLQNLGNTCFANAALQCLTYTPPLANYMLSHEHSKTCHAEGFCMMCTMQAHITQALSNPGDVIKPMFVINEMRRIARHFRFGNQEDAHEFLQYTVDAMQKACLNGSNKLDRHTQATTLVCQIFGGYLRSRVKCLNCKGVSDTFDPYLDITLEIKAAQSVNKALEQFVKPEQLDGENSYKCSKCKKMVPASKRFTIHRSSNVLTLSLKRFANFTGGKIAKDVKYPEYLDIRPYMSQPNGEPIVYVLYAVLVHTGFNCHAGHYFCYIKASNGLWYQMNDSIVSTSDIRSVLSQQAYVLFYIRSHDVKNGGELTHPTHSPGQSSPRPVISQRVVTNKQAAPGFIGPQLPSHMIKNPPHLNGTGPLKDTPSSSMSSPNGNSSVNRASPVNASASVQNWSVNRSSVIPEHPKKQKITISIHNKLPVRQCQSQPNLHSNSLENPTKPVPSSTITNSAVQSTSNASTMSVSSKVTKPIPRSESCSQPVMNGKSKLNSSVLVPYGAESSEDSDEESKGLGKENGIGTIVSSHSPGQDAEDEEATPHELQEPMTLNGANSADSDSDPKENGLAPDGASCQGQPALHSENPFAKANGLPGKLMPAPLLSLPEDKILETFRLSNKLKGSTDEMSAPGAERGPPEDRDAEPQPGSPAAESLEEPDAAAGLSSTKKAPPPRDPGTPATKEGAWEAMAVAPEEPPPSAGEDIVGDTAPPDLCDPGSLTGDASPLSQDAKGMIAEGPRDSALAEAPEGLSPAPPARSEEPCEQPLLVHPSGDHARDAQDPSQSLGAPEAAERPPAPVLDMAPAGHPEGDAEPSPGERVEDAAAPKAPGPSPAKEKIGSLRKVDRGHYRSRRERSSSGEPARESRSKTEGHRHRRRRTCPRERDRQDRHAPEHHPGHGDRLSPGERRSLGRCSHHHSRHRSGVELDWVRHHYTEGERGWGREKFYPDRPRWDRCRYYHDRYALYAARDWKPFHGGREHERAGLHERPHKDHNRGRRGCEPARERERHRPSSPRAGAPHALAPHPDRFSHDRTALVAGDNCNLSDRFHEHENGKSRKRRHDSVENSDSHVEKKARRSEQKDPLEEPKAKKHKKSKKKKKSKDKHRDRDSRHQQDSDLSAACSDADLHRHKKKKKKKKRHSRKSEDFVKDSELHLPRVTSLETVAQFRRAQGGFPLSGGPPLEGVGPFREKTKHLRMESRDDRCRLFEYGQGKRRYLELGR
# Method in brief: (§1)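 HEK293T lysate (495 µg per sample, in Tris/CHAPS/IGEPAL buffer with protease inhibitors) was treated in triplicate with fragment at 200 µM or with DMSO for 3 h. It was then treated with Biotin-Ahx-Ub-VS (0.5 µM final) for 1 h. Labelled DUBs were NeutrAvidin-enriched, digested with LysC and trypsin, and run by diaPASEF LC-MS/MS. Spectronaut label-free quantities were global-median-normalised. Values are average log2 ratios fragment/DMSO by unpaired t-test, using proteins with ≥2 unique peptides.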
# USP46 = USP46 (UniProt P62068)
# Sequence of USP46 (P62068 whole entry): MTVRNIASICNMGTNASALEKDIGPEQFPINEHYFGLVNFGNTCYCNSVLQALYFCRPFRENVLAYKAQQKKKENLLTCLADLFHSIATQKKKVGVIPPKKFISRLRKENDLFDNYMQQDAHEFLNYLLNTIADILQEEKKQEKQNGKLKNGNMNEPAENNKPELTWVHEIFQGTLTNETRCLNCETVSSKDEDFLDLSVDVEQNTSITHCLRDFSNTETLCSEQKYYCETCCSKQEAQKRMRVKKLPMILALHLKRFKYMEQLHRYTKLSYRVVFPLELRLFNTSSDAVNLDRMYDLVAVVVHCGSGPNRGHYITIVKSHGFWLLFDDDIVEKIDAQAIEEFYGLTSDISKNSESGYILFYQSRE
# Method in brief: as §1
# USP47 = molecular target: T2, USP47 (UniProt Q96K76)
# T2 sequence (whole entry): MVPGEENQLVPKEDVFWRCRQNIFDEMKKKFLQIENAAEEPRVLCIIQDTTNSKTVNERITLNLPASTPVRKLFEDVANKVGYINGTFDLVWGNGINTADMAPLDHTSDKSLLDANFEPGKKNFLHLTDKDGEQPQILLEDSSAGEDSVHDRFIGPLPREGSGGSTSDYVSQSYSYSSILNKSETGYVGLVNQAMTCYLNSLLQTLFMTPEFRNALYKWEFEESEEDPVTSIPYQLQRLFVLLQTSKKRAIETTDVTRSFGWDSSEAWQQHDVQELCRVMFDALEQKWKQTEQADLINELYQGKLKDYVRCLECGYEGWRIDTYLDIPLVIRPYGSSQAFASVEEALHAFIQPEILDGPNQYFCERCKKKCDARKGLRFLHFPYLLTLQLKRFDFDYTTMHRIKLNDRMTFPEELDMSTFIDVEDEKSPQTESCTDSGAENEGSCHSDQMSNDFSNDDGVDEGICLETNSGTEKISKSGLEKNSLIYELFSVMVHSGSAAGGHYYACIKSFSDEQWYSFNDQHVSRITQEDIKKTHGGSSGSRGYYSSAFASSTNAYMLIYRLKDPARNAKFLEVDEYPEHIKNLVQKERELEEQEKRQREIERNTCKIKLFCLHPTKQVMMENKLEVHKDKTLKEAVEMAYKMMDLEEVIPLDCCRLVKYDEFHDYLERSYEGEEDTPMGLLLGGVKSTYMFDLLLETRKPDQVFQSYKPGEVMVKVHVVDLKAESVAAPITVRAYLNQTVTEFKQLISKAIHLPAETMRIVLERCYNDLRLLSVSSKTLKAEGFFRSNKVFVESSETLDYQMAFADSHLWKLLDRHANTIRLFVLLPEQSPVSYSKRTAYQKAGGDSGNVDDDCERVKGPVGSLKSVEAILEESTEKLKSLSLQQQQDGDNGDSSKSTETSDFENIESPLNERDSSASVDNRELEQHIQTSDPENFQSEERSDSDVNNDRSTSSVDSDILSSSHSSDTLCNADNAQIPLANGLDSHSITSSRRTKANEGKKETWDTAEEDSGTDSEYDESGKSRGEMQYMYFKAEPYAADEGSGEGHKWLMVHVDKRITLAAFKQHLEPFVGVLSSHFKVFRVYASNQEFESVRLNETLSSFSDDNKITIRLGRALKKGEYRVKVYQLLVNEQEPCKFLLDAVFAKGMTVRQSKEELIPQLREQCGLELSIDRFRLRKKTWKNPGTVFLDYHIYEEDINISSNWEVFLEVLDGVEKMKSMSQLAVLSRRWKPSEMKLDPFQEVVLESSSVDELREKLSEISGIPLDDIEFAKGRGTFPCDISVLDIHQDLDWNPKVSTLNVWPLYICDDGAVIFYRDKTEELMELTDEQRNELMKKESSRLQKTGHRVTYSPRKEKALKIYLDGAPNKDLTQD
# Method in brief: as §1
# USP48 = molecular target: T3, USP48 (UniProt Q86UV5)
# T3 sequence (whole entry): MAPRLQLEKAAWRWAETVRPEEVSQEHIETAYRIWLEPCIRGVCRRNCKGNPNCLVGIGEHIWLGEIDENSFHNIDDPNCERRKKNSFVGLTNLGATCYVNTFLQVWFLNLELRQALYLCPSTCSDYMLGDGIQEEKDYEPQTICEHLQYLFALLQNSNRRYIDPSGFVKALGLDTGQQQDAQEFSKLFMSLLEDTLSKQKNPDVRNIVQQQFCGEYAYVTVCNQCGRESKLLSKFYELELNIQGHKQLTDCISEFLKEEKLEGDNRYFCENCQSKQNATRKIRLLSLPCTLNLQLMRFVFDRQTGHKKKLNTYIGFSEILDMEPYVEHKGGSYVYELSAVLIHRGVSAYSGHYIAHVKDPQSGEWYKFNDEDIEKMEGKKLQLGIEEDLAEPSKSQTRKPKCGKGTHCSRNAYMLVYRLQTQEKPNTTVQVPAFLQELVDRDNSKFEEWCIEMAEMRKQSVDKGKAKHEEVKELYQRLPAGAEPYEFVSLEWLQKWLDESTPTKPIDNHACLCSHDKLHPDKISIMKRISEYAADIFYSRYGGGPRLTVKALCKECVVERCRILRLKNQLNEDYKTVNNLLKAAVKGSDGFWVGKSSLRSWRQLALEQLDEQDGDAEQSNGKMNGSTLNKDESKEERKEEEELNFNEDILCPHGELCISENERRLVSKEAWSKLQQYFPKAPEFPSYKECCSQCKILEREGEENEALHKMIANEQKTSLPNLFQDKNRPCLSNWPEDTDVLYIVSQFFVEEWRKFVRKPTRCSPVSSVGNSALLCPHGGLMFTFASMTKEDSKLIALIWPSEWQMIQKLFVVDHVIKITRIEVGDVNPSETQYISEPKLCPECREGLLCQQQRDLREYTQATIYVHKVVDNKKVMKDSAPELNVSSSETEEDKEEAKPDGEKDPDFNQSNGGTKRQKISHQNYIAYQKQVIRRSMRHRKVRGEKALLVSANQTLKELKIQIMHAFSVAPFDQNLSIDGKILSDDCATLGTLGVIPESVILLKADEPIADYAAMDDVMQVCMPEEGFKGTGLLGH
# Method in brief: as §1
# USP5 = molecular target: T4, USP5 (UniProt P45974)
# T4 sequence (whole entry): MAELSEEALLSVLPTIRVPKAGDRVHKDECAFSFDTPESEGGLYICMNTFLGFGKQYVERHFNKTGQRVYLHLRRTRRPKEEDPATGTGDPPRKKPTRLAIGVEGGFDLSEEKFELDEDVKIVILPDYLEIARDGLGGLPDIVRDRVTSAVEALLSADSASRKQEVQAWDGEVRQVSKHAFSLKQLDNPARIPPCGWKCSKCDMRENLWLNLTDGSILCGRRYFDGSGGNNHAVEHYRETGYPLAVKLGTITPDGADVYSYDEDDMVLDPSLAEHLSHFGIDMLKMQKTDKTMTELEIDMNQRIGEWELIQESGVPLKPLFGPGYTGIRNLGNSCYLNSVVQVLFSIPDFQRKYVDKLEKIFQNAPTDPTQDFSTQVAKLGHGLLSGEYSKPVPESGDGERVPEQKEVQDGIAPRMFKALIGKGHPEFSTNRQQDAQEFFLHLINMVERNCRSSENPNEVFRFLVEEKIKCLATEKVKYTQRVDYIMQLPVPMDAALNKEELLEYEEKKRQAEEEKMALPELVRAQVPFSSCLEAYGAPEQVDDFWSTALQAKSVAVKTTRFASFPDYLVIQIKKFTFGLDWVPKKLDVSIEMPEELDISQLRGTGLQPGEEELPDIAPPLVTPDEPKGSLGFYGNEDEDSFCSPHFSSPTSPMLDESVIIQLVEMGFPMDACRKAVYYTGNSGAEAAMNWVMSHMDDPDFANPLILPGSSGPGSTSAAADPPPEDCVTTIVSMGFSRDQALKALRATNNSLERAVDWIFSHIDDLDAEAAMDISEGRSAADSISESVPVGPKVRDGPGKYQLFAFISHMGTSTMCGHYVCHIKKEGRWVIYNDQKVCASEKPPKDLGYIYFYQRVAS
# Method in brief: as §1
# USP54 = USP54 (UniProt Q70EL1)
# Sequence of USP54 (Q70EL1 whole entry): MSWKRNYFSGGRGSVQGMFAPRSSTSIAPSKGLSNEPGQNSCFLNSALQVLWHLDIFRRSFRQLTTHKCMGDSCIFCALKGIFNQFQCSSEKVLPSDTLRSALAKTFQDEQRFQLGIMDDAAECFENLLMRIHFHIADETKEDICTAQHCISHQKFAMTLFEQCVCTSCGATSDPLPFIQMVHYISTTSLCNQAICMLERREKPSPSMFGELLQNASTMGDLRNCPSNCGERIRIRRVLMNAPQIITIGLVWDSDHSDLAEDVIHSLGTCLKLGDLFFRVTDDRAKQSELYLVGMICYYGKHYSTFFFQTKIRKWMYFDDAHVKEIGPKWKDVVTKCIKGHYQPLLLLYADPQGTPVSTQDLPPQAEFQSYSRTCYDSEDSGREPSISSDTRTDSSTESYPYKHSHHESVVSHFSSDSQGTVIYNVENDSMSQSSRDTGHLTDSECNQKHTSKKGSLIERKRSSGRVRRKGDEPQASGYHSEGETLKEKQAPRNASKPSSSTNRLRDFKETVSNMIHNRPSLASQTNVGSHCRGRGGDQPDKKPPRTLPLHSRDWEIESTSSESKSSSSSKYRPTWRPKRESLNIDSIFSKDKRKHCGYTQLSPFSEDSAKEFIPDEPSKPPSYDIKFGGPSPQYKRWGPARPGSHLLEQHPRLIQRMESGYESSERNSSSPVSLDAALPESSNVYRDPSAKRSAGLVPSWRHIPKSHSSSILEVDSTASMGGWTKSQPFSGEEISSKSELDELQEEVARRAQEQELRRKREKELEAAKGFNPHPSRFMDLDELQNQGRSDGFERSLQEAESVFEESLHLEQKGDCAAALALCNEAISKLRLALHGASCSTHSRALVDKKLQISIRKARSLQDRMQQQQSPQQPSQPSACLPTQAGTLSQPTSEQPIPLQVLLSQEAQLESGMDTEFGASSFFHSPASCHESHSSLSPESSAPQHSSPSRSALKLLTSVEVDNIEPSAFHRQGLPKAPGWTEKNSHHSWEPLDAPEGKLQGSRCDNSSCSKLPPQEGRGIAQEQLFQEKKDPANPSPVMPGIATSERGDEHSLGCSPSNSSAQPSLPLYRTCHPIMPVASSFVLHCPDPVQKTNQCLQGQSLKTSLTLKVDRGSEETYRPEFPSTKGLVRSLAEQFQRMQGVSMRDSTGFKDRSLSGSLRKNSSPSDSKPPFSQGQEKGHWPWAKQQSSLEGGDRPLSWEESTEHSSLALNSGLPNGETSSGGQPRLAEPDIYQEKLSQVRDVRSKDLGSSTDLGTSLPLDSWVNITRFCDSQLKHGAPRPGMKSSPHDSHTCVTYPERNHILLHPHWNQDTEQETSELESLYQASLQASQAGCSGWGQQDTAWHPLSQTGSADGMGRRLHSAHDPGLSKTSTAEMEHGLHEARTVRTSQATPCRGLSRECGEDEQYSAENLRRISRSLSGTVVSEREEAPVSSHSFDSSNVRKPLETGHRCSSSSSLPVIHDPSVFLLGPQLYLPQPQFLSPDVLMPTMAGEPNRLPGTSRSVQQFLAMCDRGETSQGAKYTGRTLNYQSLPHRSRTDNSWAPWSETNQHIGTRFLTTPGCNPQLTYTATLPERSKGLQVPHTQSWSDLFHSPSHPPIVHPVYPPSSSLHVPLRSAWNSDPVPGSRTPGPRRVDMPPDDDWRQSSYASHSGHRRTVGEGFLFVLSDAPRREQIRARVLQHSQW
# Method in brief: as §1
# USP7 = USP7 (UniProt Q93009)
# Sequence of USP7 (Q93009 whole entry, looked up): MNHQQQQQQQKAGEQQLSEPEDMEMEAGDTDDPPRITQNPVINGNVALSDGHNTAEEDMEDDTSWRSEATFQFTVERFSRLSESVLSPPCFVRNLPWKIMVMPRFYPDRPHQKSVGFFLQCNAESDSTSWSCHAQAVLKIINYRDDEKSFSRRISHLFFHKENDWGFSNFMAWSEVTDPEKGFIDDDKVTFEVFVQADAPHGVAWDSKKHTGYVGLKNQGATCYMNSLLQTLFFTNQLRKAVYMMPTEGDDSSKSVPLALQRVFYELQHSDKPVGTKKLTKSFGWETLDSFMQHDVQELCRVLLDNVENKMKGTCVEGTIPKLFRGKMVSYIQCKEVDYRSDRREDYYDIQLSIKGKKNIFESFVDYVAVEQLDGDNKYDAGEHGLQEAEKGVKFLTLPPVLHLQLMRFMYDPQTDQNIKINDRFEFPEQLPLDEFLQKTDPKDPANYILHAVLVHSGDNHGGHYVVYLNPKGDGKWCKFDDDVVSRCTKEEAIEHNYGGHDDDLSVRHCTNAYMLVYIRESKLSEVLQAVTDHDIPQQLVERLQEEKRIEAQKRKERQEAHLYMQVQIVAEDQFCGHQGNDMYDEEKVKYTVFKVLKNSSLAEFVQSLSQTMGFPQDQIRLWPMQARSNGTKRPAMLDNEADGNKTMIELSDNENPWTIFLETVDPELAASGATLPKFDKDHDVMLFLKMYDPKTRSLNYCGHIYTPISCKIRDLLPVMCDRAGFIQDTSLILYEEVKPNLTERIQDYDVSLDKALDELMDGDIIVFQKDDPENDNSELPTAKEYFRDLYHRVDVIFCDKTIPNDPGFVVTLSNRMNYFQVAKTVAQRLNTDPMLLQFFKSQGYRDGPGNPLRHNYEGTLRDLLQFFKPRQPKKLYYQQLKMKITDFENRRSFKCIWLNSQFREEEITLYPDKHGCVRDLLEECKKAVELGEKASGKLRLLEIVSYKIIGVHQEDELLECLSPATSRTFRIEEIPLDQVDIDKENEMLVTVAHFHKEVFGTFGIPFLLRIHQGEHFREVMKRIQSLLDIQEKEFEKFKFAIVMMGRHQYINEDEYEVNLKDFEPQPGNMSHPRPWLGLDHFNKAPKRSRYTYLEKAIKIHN
# Method in brief: as §1
# USP8 = molecular target: T5, USP8 (UniProt P40818)
# T5 sequence (whole entry): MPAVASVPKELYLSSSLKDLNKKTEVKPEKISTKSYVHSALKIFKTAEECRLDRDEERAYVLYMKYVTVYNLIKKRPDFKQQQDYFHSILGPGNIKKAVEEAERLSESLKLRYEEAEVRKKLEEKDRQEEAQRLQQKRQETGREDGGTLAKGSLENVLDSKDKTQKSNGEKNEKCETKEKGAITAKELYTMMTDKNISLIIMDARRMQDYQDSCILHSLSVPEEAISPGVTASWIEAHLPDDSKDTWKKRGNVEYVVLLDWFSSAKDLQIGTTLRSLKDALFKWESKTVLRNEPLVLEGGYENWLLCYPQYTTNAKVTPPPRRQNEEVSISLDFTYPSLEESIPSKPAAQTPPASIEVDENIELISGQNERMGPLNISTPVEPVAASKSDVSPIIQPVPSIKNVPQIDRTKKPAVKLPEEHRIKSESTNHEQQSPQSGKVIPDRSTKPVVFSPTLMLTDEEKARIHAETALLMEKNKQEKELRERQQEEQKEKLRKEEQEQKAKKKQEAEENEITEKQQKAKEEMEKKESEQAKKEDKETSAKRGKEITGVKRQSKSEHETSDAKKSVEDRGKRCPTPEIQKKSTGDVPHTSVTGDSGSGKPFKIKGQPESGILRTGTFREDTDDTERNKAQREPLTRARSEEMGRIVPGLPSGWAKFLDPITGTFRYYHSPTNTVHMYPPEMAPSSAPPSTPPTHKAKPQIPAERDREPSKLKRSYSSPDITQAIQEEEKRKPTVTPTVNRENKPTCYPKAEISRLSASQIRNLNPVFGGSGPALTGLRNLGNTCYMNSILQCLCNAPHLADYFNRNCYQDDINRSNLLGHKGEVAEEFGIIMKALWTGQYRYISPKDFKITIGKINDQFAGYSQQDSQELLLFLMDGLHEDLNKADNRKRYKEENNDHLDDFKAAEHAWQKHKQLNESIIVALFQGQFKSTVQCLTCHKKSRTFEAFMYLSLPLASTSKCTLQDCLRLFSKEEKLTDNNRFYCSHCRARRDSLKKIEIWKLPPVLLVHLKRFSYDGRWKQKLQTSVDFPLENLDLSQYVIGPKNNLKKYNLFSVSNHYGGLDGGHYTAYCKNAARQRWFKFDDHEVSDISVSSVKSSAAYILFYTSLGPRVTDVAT
# Method in brief: as §1
# USP9X = USP9X (UniProt Q93008)
# Method in brief: as §1
# UniProt O00487 = molecular target: UniProt O00487
# Sequence of UniProt O00487 (O00487 whole entry): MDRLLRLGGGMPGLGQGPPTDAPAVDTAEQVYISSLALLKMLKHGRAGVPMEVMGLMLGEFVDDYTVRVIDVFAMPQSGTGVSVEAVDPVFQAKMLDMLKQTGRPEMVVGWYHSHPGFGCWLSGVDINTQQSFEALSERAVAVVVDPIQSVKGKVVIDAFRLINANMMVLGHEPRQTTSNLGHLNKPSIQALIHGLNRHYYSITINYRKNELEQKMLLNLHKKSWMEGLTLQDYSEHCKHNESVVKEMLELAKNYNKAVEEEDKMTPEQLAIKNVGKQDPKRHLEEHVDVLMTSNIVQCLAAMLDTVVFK
# Method in brief: as §1
compound,measurement,setting,value
COc1ccc(C2CCCN2C(=O)CCl)c(OC)c1 (stereo not given),log2 ratio of Biotin-Ahx-Ub-VS probe labelling,USP42,0.426
same,log2 ratio of Biotin-Ahx-Ub-VS probe labelling,USP46,-0.295
same,log2 ratio of Biotin-Ahx-Ub-VS probe labelling,USP47,-0.378
same,log2 ratio of Biotin-Ahx-Ub-VS probe labelling,USP48,-0.744
same,log2 ratio of Biotin-Ahx-Ub-VS probe labelling,USP5,0.0602
same,log2 ratio of Biotin-Ahx-Ub-VS probe labelling,USP54,0.223
same,log2 ratio of Biotin-Ahx-Ub-VS probe labelling,USP7,-1.23 (active)
same,log2 ratio of Biotin-Ahx-Ub-VS probe labelling,USP8,-0.00675
same,log2 ratio of Biotin-Ahx-Ub-VS probe labelling,USP9X,-0.271
same,log2 ratio of Biotin-Ahx-Ub-VS probe labelling,UniProt O00487,-0.0639
